From PubChem BioAssay AID652053 (Broad Institute, 2013)
Hit rate of the full screen: of about 1,300 compounds, about 930 (72%) were called active.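 Rule for the calls: active = fitted curve reaches 40% activation signal increase at or below the top valid tested concentration in every replicate test; inconclusive = replicate tests disagree in their calls; inactive = all replicate tests inactive, including effects opposite the expected signal rise.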 So high a share suggests a set chosen from earlier hits. Only a sample is shown. Potency and affinity values are given separately.

experiment: suppression of miR-122 activity, Renilla luciferase sensor – cell-based, Huh7 psiCHECK-miR122, cherry-pick, dose response (AID 652053); conditions: Huh7 psiCHECK-miR122 Renilla luciferase reporter, 48 h; series mostly up to 35 µM

outcome, inactive:
C/C=C/c1ccc([C@H]2[C@@H](CO)N(c3nc(CC)cs3)[C@H]2CNC(C)C)cc1
Cc1cc(C)cc(NC2=NC3(CCCCC3)N=C(N)N2)c1
C/C=C/c1ccc([C@H]2[C@H](CO)N(c3nc(CC)cs3)[C@H]2CNC(C)C)cc1
Cc1cc(N/N=C/c2ccc(O)c(C)c2O)nc(-c2ccccc2O)n1
CCC(=O)Nc1ccc(C(=O)Nc2cccc(C)n2)cc1
C[C@@H]1CN([C@@H](C)CO)C(=O)Cc2cc(NC(=O)Nc3cccc4ccccc34)ccc2O[C@@H]1CN(C)C(=O)NC1CCCCC1
C[C@H](CO)N1C[C@H](C)[C@H](CN(C)C(=O)NC2CCCCC2)Oc2ccc(NC(=O)Nc3cccc4ccccc34)cc2CC1=O
CC(C)NC(=O)Nc1ccc2c(c1)CC(=O)N([C@H](C)CO)C[C@@H](C)[C@@H](CN(C)Cc1ccc(Oc3ccccc3)cc1)O2
C[C@H](CO)N1C[C@H](C)[C@@H](CN(C)Cc2ccncc2)Oc2ccc(NC(=O)Nc3cccc4ccccc34)cc2CC1=O
COc1cccc(C(=O)Nc2cc([N+](=O)[O-])ccc2N2CCN(C)CC2)c1
COc1ccc(NC(C)=O)cc1NC(C)C(=O)Nc1cc(C(F)(F)F)ccc1N1CCOCC1 (stereo unspecified)
Cc1nc2ccccc2n1S(=O)(=O)c1ccc(F)cc1
CC(C)n1c(/C=C/c2ccccc2)nc2ccccc21
COc1ccc(S(=O)(=O)Nc2ccc3c(c2)COC3=O)cc1OC
CC(=O)N1[C@H](CO)[C@H](c2ccc(C3=CCCCC3)cc2)[C@@H]1CNC(=O)CN(C)C
Cc1ccc(C)c(CSc2nnc(-c3cccnc3)o2)c1
COc1ccc(OC)c(Nc2cc(C)nc3nc(C)nn23)c1
Cc1cc(OCC(O)CN2CCOCC2)cc(C)c1Cl (stereo unspecified)
O=C(Nc1cccc([N+](=O)[O-])c1)c1ccc(CSc2ccccc2)cc1
Fc1ccc(-n2nnc(-c3nccs3)n2)cc1
CCc1nc2sc3c(c2c(=O)n1NC(=O)CCl)CCCC3
COc1ccc(CN(C)C[C@@H]2OCCCC[C@@H](C)Oc3ccc(NC(=O)c4ccccc4)cc3C(=O)N([C@H](C)CO)C[C@@H]2C)cc1
COc1cccc(N2CCN(C(=S)Nc3cccc(C)c3)CC2)c1
C/C=C/c1ccc([C@@H]2[C@@H](CO)N(c3nc(CC)cs3)[C@@H]2CNC(C)C)cc1
COc1ccc(CNC(=O)C(c2ccco2)N(C(=O)c2csnn2)c2cccc(C)c2C)cc1 (stereo unspecified)
COc1cc(C(=S)N2CCOCC2)cc(OC)c1OC(=O)c1ccc(F)cc1
O=C(Oc1ccc(C(=S)N2CCOCC2)cc1)c1ccccc1
O=C(Oc1ccc(C(=S)N2CCOCC2)cc1)c1ccccc1F
O=C(Oc1ccc(C(=S)N2CCOCC2)cc1)c1ccc(F)cc1
CCOC(=O)c1ccc(NS(=O)(=O)c2ccc3[nH]c(=O)[nH]c3c2)cc1
CC(=O)N1[C@H](CO)[C@@H](c2ccc(C3=CCCCC3)cc2)[C@@H]1CNC(=O)CN(C)C
CCCNC(=O)NC[C@H]1[C@H](c2ccc(C3=CCCC3)cc2)[C@@H](CO)N1C(=O)CC
CCCNC(=O)NC[C@H]1[C@@H](c2ccc(C3=CCCC3)cc2)[C@H](CO)N1C(=O)CC
CCCNC(=O)NC[C@@H]1[C@H](c2ccc(C3=CCCC3)cc2)[C@H](CO)N1C(=O)CC
CCC(=O)N1[C@H](CNC(=O)CN(C)C)[C@@H](c2ccc(C3=CCCC3)cc2)[C@@H]1CO
CCCNC(=O)NC[C@H]1[C@H](c2ccc(C3=CCCC3)cc2)[C@H](CO)N1C(=O)CC
CCCNC(=O)NC[C@@H]1[C@H](c2ccc(C3=CCCC3)cc2)[C@@H](CO)N1C(=O)CC
CCCNC(=O)NC[C@H]1[C@@H](c2ccc(C3=CCCC3)cc2)[C@@H](CO)N1C(C)=O
CN(C)Cc1cccc(-c2ccccc2)c1O
O=S(=O)(Nc1ccncc1)c1ccc(Cl)cc1
COc1cc(OC)c2c(-c3cccc(-c4ccc(N(C)C)cc4)c3)cc(=O)oc2c1
COc1cc(OC)c2c(-c3cccc(-c4ccc(O)cc4)c3)cc(=O)oc2c1
COc1ccc(-c2cccc(-c3cc(=O)oc4cc(OC)cc(OC)c34)c2)cc1
Cc1cc(C(=O)N2CCc3ccccc32)n(-c2ccccc2)n1
CC(C)n1cc(NC(=O)c2cc(-c3ccccc3)on2)cn1
C/C(=N\NC(=O)c1cc(-c2cccs2)nc2ccccc12)c1ccccn1
O=C(C[C@@H]1CC[C@H]2[C@@H](COC[C@@H](O)CN2C(=O)C2CCCC2)O1)NCc1ccncc1
O=C(COc1ccccc1F)c1ccc(O)cc1O
COc1ccccc1N1CCN(S(=O)(=O)c2ccc(F)cc2)CC1
Cc1c(C(=O)N(C)CCC#N)oc2ccc(S(=O)(=O)N3CCOCC3)cc12
COc1ccc(NC(=O)N(C)C[C@@H]2Oc3ccc(NC(=O)Nc4ccc(C(F)(F)F)cc4)cc3CC(=O)N([C@@H](C)CO)C[C@H]2C)cc1
COc1ccc(NC(=O)N(C)C[C@H]2Oc3ccc(NC(=O)Nc4ccc(C(F)(F)F)cc4)cc3CC(=O)N([C@H](C)CO)C[C@@H]2C)cc1
C[C@@H]1CN([C@@H](C)CO)C(=O)c2cc(NC(=O)CCC(F)(F)F)ccc2O[C@@H]1CN(C)C(=O)Nc1ccc2c(c1)OCO2
COc1ccc(NC(=O)N(C)C[C@H]2Oc3ccc(NC(=O)Nc4ccc(C(F)(F)F)cc4)cc3CC(=O)N([C@@H](C)CO)C[C@H]2C)cc1
COc1ccc(NC(=O)N(C)C[C@H]2Oc3ccc(NC(=O)Nc4ccc(C(F)(F)F)cc4)cc3CC(=O)N([C@H](C)CO)C[C@H]2C)cc1
COc1ccc(NC(=O)N(C)C[C@@H]2Oc3ccc(NC(=O)Nc4ccc(C(F)(F)F)cc4)cc3CC(=O)N([C@H](C)CO)C[C@@H]2C)cc1
COc1ccc(NC(=O)N(C)C[C@@H]2Oc3ccc(NC(=O)Nc4ccc(C(F)(F)F)cc4)cc3CC(=O)N([C@H](C)CO)C[C@H]2C)cc1
Cc1ccc(S(=O)(=O)N(C)C[C@@H]2Oc3ccc(NC(=O)Nc4ccc(C(F)(F)F)cc4)cc3CC(=O)N([C@@H](C)CO)C[C@@H]2C)cc1
COc1ccc(NC(=O)N(C)C[C@H]2Oc3ccc(NC(=O)Nc4ccc(C(F)(F)F)cc4)cc3CC(=O)N([C@@H](C)CO)C[C@@H]2C)cc1
Cc1ccc(S(=O)(=O)N(C)C[C@@H]2Oc3ccc(NC(=O)Nc4ccc(C(F)(F)F)cc4)cc3CC(=O)N([C@H](C)CO)C[C@@H]2C)cc1
CSC(=S)NCc1cccnc1
Cc1ccc(NC(=O)N(C2=NCC(C)S2)c2ccccc2)cc1 (stereo unspecified)
Cc1ccc(SC(C)C(=O)NCCC2=CCCCC2)cc1 (stereo unspecified)
Cn1c(=O)c2cc(S(=O)(=O)NCCC(=O)NCCC3=CCCCC3)ccc2n(C)c1=O
Cc1ccc(-c2nnc(SCc3ccc(C#N)cc3)n2Cc2ccco2)cc1
COc1ccc(OC)c(-n2cc3c(=O)n(C)c(=O)n(C)c3c2)c1
CC(C)c1cc(C(=O)N/N=C/C(Br)=C/c2ccccc2)n[nH]1
O=C(Nc1nc2c(s1)CCc1ccccc1-2)c1ccco1
CCc1nc2ccc(C(=O)N3CCN(C(=O)c4ccco4)CC3)cn2c1N(C)C(=O)COc1ccccc1
Cc1ccc(NC(=O)COc2ccc(Br)cc2CO)cc1
CC(=O)N1[C@H](CNC(=O)CN(C)C)[C@H](c2ccc(C3=CCCCC3)cc2)[C@@H]1CO
CC(=O)N(C)C[C@@H]1[C@@H](c2ccc(-c3cccnc3)cc2)[C@H](CO)N1C(=O)C1CC1
CC(=O)N(C)C[C@H]1[C@H](c2ccc(-c3cccnc3)cc2)[C@@H](CO)N1C(=O)C1CC1
CN1[C@H](CO)[C@@H]2c3ccccc3N(C(=O)c3ccc(F)cc3)C[C@@H]21
O=C(Nc1ccccc1F)N1C[C@@H]2[C@H](c3ccccc31)[C@H](CO)N2C(=O)c1ccc(F)cc1
O=C(c1ccc(F)cc1)N1C[C@H]2[C@@H](c3ccccc31)[C@H](CO)N2C(=O)c1ccc(F)cc1
CC(=O)N1C[C@H]2[C@@H](c3ccccc31)[C@@H](CO)N2C(=O)c1ccc(F)cc1
CC(=O)N1[C@H](CO)[C@@H]2c3ccccc3N(C(=O)c3ccc(F)cc3)C[C@@H]21
O=C(Nc1ccccc1F)N1C[C@@H]2[C@H](c3ccccc31)[C@@H](CO)N2C(=O)c1ccc(F)cc1
O=C(Nc1ccccc1F)N1C[C@H]2[C@@H](c3ccccc31)[C@H](CO)N2C(=O)c1ccc(F)cc1
CC(C)C(=O)Nc1ccc2c(c1)C(=O)N(C)[C@@H]1CC[C@@H](CC(=O)NCc3cccc(F)c3)O[C@H]1CO2
CN1C(=O)c2cc(NC(=O)C3CC3)ccc2OC[C@H]2O[C@H](CC(=O)NCc3cccc(F)c3)CC[C@H]21
CC(C)C(=O)Nc1ccc2c(c1)C(=O)N(C)[C@@H]1CC[C@H](CC(=O)NCc3cccc(F)c3)O[C@@H]1CO2
Cc1ccc2c(CN3CCCc4ccccc43)cc(=O)oc2c1C
C[C@H](CO)N1C[C@H](C)[C@@H](CN(C)Cc2ccncc2)Oc2c(NC(=O)C3CCOCC3)cccc2C1=O
CNC[C@H]1Oc2c(NC(=O)C3CCOCC3)cccc2C(=O)N([C@H](C)CO)C[C@@H]1C
